Hits are enriched below; roughly 3.8% of the tested compounds scored in any of these assays.
PfHsp90 set2 – inhibits growth of yeast expressing Plasmodium falciparum Hsp90; AID 504621; 0.32% of 310,000 active; S. cerevisiae expressing PfHsp90, BacTiter-Glo ATP, 48 h; yeast lacking PDR1 and PDR3 efflux regulators; inhibition, % at 9.4 µM;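 active = every replicate shows inhibition above about 80%, whatever the replicate mean, limit read from the data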;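 note: 0% = DMSO neutral controls and 100% = 20 µM radicicol positive controls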
tim23-1 inh – growth inhibitors of tim23-1 mutant yeast. S. cerevisiae tim23-1 growth, BacTiter-Glo luminescence, 24 h. inhibition, % at 20 µM. 1.3% of 330,000 active;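 active = growth inhibition of the mutant yeast at or above 50%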;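 note: temperature-sensitive mutant grown at 25 °C; plate controls were DMSO-treated mutant yeast for no effect and medium wells lacking yeast for full effect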
Beta2AR agonist – activates human beta-2 adrenergic receptor causing internalization. Am2.2-beta2AR cells, FAP receptor internalization, flow cytometry. response, % (no concentration beside the values). 0.43% of 340,000 active. AID 504454;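 active = response above a set limit, near 3 SD of response in nonfluorescent compounds, cut at about 42% in these data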
Target sequence (P07550 whole entry, looked up): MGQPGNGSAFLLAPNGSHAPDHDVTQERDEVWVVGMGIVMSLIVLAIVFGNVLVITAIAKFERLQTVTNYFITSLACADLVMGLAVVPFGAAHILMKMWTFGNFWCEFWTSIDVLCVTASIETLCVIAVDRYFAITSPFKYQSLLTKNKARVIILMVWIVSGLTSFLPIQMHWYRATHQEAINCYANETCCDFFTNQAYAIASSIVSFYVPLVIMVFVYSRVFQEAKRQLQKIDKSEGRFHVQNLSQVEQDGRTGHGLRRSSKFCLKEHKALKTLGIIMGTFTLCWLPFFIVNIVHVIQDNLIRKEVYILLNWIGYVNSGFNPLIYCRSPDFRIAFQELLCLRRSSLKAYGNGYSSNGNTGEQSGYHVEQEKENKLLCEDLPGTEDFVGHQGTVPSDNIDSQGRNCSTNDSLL
TIM10 inh – inhibits growth of TIM10 yeast strain; 1.4% of 330,000 active; AID 463195; S. cerevisiae TIM10 strain growth, BacTiter-Glo luminescence, 24 h; inhibition, % at 10 µM;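 active = inhibition of 40% or more at the single tested concentration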;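 note: wild-type TIM10 isogenic control strain grown at permissive 25 °C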
tim10-1 inh – tim10-1 yeast growth inhibition. S. cerevisiae tim10-1 ts strain growth, BacTiter-Glo, 24 h. inhibition, % at 20 µM. 2.2% of 330,000 active;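 active = inhibition of at least 40%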;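 note: mutant grown at 25 °C; 0% = DMSO wells with yeast and 100% = wells holding no yeast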
tim10 confirm – TIM10 yeast growth inhibition, confirmed; inhibition, % at 10 µM; shares compounds with TIM10 inh; S. cerevisiae tim10 strain growth, BacTiter-Glo luminescence, 24 h; 63% of 4,600 active;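 active = inhibition of yeast growth at or above a set limit in either of two replicates at 10 µM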;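 note: this counterscreen used the strain with wild-type TIM10; 0% = yeast with DMSO and 100% = medium wells lacking yeast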
The depositor's hits bear a star; nt = no result given.

SMILES	PfHsp90 set2	tim23-1 inh	Beta2AR agonist	TIM10 inh	tim10-1 inh	tim10 confirm
CCOC(=O)c1sc(NC(=O)c2ccc(Cl)s2)cc1C	-22	-13	-1	3	-25	nt
O=C(N=C1c2ccccc2CN1c1ccc(F)c(F)c1)c1cccnc1	0	42	6	49*	33	13
O=c1c2ccccc2sn1-c1ccc(F)cc1	7	35	-11	55*	30	64*
Cc1ccc2c(c1)Cc1nc3ccccc3nc1-2	-64	42	-4	46*	19	51*
CCN(C(=O)COC(=O)CCc1ccccc1)c1ccccc1	-10	24	-8	26	10	nt
CC1Cc2cccc3ccc(=O)n(c23)C1 (centres undefined)	-63	nt	1	nt	nt	nt
Cc1ccsc1CN(C)C(=O)CN1C(=O)NC2(CCCc3ccccc32)C1=O (centres undefined)	-7	-7	5	96*	11	-2
O=C(O)C(Cc1ccccc1[N+](=O)[O-])N1C(=O)c2ccccc2C1=O (centres undefined)	-11	nt	3	nt	nt	nt
Oc1ccccc1-c1cc(C(F)(F)C(F)F)nc(-c2ccccc2)n1	19	2	4	-3	11	nt
CC(C)(C)c1ccc(OCC(O)CN2CCOCC2)cc1 (centres undefined)	-16	-4	-5	48*	4	8
CSCc1cccc(C(=O)OC(C)C(=O)Nc2c(C)n(C)n(-c3ccccc3)c2=O)c1 (centres undefined)	-21	-9	-12	4	7	nt
O=C(NCc1nnnn1-c1ccc(F)cc1)c1ccc([N+](=O)[O-])o1	nt	-1	9	16	15	nt
COc1ccccc1CNC(=O)[C@@H](NC(=O)C1CCN(C(=O)[C@@H]2CCCN2)CC1)C(C)C	-6	-6	-14	6	-4	nt
COc1ccccc1NC(=O)c1cc(S(=O)(=O)N2CCCCCC2)ccc1F	-11	15	0	9	12	nt
O=C(NCCc1ccccc1)c1cccs1	-15	0	-7	-7	-18	nt
O=C(COC(=O)c1ccc([N+](=O)[O-])s1)Nc1ccc(F)cc1	-8	37	-4	74*	-34	77*
Cn1cc(/C=C2\SC(=O)N(c3ccc(O)cc3)C2=O)c2ccccc21	-5	33	-1	44*	29	38*
C/C(Cl)=C\Cn1c(O)c(N=NC(N)=S)c2cc(Br)ccc21	-127	31	3	42*	22	48*
CCCN(CC(=O)Nc1ccccc1C)C(=O)c1ccc(OCc2c(C)noc2C)cc1	nt	1	-5	7	-1	nt
Oc1cccc(-c2nnc(-c3cccc(O)c3)nn2)c1	28	nt	3	nt	nt	nt
CCCCC1SC(N)=NC1=O (centres undefined)	27	nt	1	nt	nt	nt
COC(=O)C(C)N(C(=O)c1cccc2ccccc12)c1c(C)cccc1C (centres undefined)	-6	44	-12	42*	27	31*
Cc1ccc(N2CC(O)=C(c3nc4ccccc4c(=O)[nH]3)C2=N)cc1C	18	46	-5	47*	13	21
CC(NC(=O)/C(C#N)=C/c1ccc(Cl)c([N+](=O)[O-])c1)c1ccccc1 (centres undefined)	nt	-91	nt	63*	20	57*
Fc1cccc(/C=N/n2c(C3CCCCC3)n[nH]c2=S)c1	-21	26	1	44*	26	37*
SMILES	PfHsp90 set2	tim23-1 inh	Beta2AR agonist	TIM10 inh	tim10-1 inh	tim10 confirm
C=CCNc1c2c(nc3nnnn13)CCCC2	-9	15	-6	2	0	nt
CNS(=O)(=O)/C=C/c1ccccc1	24	3	4	-8	-6	nt
O=C(Cn1ccc(=O)[nH]c1=O)Nc1ccc(O)c([N+](=O)[O-])c1	16	nt	1	nt	nt	nt
Cc1nc([N+](=O)[O-])c(Sc2nc3ccccc3n2C)n1Cc1ccccc1	1	37	11	40*	33	42*
COc1ccc(-c2csc(NC(=O)CSCc3c(C)noc3C)n2)c(OC)c1	2	18	0	83*	11	-9
NNc1nc(-c2ccccc2Cl)nc2ccccc12	-31	21	16	12	21	nt
O=C(CSc1nc2cc(Cl)ccc2o1)NC1CC1	nt	-7	4	3	-17	nt
CC(C)CCOP(=O)(c1ccc(N(C)C)cc1)C(O)c1ccc(C(C)C)cc1 (centres undefined)	-45	24	-5	40	30	36*
O=c1c(-c2nnc(SCc3ccc(Cl)c(Cl)c3)o2)cccn1Cc1ccccc1	-21	42	-1	43*	33	30*
O=C(Nc1cccc(F)c1)c1cc(S(=O)(=O)NCCC2=CCCCC2)ccc1F	-15	39	-5	42*	34	-31
CCOC(=O)c1cc2c(ccc3ccccc32)oc1=O	-19	26	-6	47*	22	49*
O=C(COC(=O)CN1C(=O)C(=O)c2ccccc21)OCN1C(=O)c2ccccc2C1=O	-9	7	-3	48*	9	1
CC1(C)Oc2ccc3ccc(=O)oc3c2/C(=C/NC2CCCCC2)C1=O	-3	-1	8	54*	40	42*
CC(C)c1cc(CN2C(C)COCC2C)cc(C(C)C)c1O (centres undefined)	nt	nt	-4	nt	nt	nt
CN(CC(=O)Nc1ccc(Cl)c(C(F)(F)F)c1)C(=O)c1ccccc1SCC(=O)N1CCCC1	nt	nt	-5	nt	nt	nt
COC(=O)C1=C(C)N(c2ccc(F)cc2)/C(=C/c2ccc(O)cc2)C1=O	-27	-3	-21	-5	-2	nt
O=C(NC(=S)NC12CC3CC(CC(C3)C1)C2)c1ccc(F)cc1	nt	47	nt	44*	20	48*
Cc1cccc(NC(=S)N/N=C/C(C)c2ccccc2)c1C (centres undefined)	-6	20	14	41*	31	36*
COc1cc(C(=O)N2CCN(c3cccc(C(F)(F)F)c3)CC2)ccc1OCC(=O)N1CCOCC1	-11	nt	-6	nt	nt	nt
CN1CCC2CC1c1cc(-c3ccc(C(F)(F)F)cc3)ccc12 (centres undefined)	-8	nt	16	nt	nt	nt
CC(NC(=S)Nc1ccc(F)cc1)c1ccccc1 (centres undefined)	-4	28	-5	13	24	nt
O=C(NC(=S)Nc1ccc(S(=O)(=O)NC2CCCCC2)cc1)c1cccs1	-61	36	-6	41*	31	38*
O=[N+]([O-])c1ccc(/C=N/NC(=S)Nc2ccc(Cl)cc2Cl)s1	-28	44	-11	7	16	nt
O=C(COc1ccccc1)N=C1SC2CS(=O)(=O)CC2N1c1ccccc1 (centres undefined)	6	6	-4	97*	14	-5

Bioassay records as filed in PubChem BioAssay.
